Shiga toxin inh = blocks Shiga toxin action in Vero cells. Vero cells, Shiga toxin protein synthesis inhibition reporter. inhibition, % at 38.7 µM. 290,000 tested, 9.2% active. AID 2315; in the data active = inhibition mostly above about 28%, no sharp cut-off; inactive = mostly below about 43%
Pf growth 48h = P. falciparum growth inhibition at 48 hours (one generation); P. falciparum luciferase growth in erythrocytes, 48 h; AID 504832; Potency, µM (highest dose often 28.7 µM), most hits filed as inhibitors; 310,000 tested, 5.9% active
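Growth was read as firefly luciferase luminescence after a 48 h, 37 C, 5% CO2 exposure of compounds to reporter-bearing P. falciparum cultures (0.1% parasitemia, 2% hematocrit final) in Albumax-supplemented RPMI 1640.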
Pf growth 96h = inhibits malaria parasite growth, 96 h; P. falciparum luciferase reporter growth, 96 h; Potency, µM (series often up to 28.7 µM), actives largely listed as inhibitors; 320,000 tested, 6.9% active; AID 504834
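Parasite growth measured via integrated firefly luciferase reporter in P. falciparum. Infected erythrocytes at 2% hematocrit, 0.05% parasitemia final were treated 96 hours at 37 C under 5% CO2, and luminescence was read.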
HCV inh = blocks hepatitis C virus. Potency, µM (doses to about 41.8 µM), hits mostly inhibitors. 340,000 tested, 3.4% active. AID 651820. Huh7.5.1 HCVcc-Cre infection, luciferase reporter, 44 h
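Cells (1,000/well) were plated 4 h before compound, then infected with HCVcc-Cre virus (~0.5 moi). After 44 h further culture, infection was read as luciferase luminescence following a 15 min substrate incubation at room temperature.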
AMA1 RON2 block = inhibitors of Plasmodium falciparum AMA1-RON2 interaction. AID 720542. Potency, µM (titrated, usually from 58.2 µM), hits mostly inhibitors. 360,000 tested, 0.2% active. AlphaScreen AMA1-biotinylated RON2 peptide binding; note: nearly all actives have a fitted effect of over 45% in size
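AMA1 (3D7) with his tag at 25 nM final met compounds first, then biotinylated RON2 peptide at 25 nM; detection used donor plus acceptor beads, 10 µg/mL apiece, read by AlphaScreen after 30 min at room temperature.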
CHX counter = affects cycloheximide protein synthesis inhibition readout, counter-screen | cell reporter, cycloheximide protein synthesis inhibition counterscreen | max response, % | 300,000 tested, 12% active | AID 2314; in the data active = max response mostly above about 13%, no sharp cut-off; inactive = mostly below about 14%; note: read at 38.3 µM for the half of the compounds with a filed dose
Of the large screens only hits and unclear results are named; the others gave an inactive call. Rows were chosen to be rich in hits. Some 21% of all compounds tested hit in one or more screens of this group. Unless noted, calls come from the whole dose curve; as a rule, active = well fitted curve in the direction sought with a large enough effect; inconclusive = small, poorly fitted or top-dose-only effect, or another doubt; inactive = no such curve, though single readings can be large; an effect the other way counts as inactive or inconclusive.

O=C(NNC1=Nc2ccccc2SC1)c1ccc(F)cc1	Pf growth 48h 10.4µM, Pf growth 96h inconclusive, HCV inh inconclusive
Cc1ccccc1OC(C)C(=O)NCCCN1CCOCC1 (centres undefined)	Pf growth 96h inconclusive
COc1ccccc1N1CCN(C(=O)c2cccc(C(=O)N3CCN(c4ccccc4OC)CC3)c2)CC1	Pf growth 48h inconclusive, HCV inh inconclusive
Cc1ccc(C(=O)NNC(=O)c2ccncc2)cc1[N+](=O)[O-]	none (no result: Shiga toxin inh, CHX counter)
CCOC(=O)Nc1ccc(C(=O)Oc2ccccc2)c(O)c1	Shiga toxin inh 104, HCV inh inconclusive, CHX counter 37
COC(=O)c1ccc(N/C=C\C(=O)c2ccc3c(c2)OCO3)cc1	Shiga toxin inh 57, CHX counter 18
O=C1NN=C(c2ccccc2)C1Cc1ccccc1 (centres undefined)	none (no result: Shiga toxin inh, Pf growth 48h, Pf growth 96h, CHX counter)
O=C(Cn1cnc2ccccc2c1=O)c1ccc(Br)cc1	Shiga toxin inh 45, Pf growth 96h inconclusive, CHX counter 28
Cc1cc(C)c(S(=O)(=O)NCC2CCC(C(=O)NCCCN3CCC(C)CC3)CC2)c(C)c1 (centres undefined)	Pf growth 48h 9.3µM, HCV inh inconclusive
O=C(Cc1ccc(Br)cc1)N1CCc2ccccc2C1	CHX counter 39 (no result: Shiga toxin inh)
CCCCN(C(=O)CSc1nn(-c2ccc(F)cc2)c(=S)s1)c1c(N)n(CCCC)c(=O)[nH]c1=O	Pf growth 48h inconclusive, Pf growth 96h 13.1µM, HCV inh inconclusive (no result: Shiga toxin inh, CHX counter)
CC(C)(C)NC(=O)c1ccc(NC(=O)CSc2ccccc2)cc1	CHX counter 15
CC1S/C(=N/N=C/c2cccs2)NC1=O (centres undefined)	Shiga toxin inh 20, CHX counter 16
Oc1ccc(/C=N/Nc2cccc3cccnc23)c(O)c1	Shiga toxin inh 102.4, HCV inh inconclusive, CHX counter 59.1
Oc1ccc(Nc2nc(Cl)nc(NCc3ccco3)n2)cc1	HCV inh inconclusive, CHX counter 34
CC1=C(C(=O)N(C(C)C)C(C)C)CC(CC(=O)NCc2cccc3ccccc23)C(=O)N1Cc1ccccc1 (centres undefined)	none (no result: Shiga toxin inh, Pf growth 48h, Pf growth 96h, HCV inh, CHX counter)
C[C@H]1CN(c2ccccc2)C(=O)[C@@H]1CC(=O)Nc1ccc(Br)cc1	none (no result: Shiga toxin inh, Pf growth 48h, Pf growth 96h, HCV inh, CHX counter)
Cc1cc(NC(=O)c2ccco2)ccc1-n1cnnn1	Shiga toxin inh 113, CHX counter 46
O=c1[nH]c(CN(CCO)CCO)nc2c1C1(CCCCC1)Cc1ccccc1-2	none
Cc1ccc(SCC(=O)Nc2cccc(C(=O)NC(C)(C)C)c2)cc1	none
CC1(C)OC(=O)C(=NNc2ccc(O)cc2)C(=O)O1	HCV inh inconclusive, CHX counter 12.7
O=C1CC(N2CCOCC2)C(=O)N1Cc1ccc(N2CCCC2=O)cc1 (centres undefined)	none (no result: Pf growth 48h)
CCOc1ccc(C2C(C(=O)Nc3ccccc3)=C(C)N=c3s/c(=C/c4cccc(OCC(=O)O)c4)c(=O)n32)cc1 (centres undefined)	Pf growth 48h 0.47µM, Pf growth 96h inconclusive
CCOc1ccc(S(=O)(=O)N2CCN(c3ccccn3)CC2)cc1	none
Cn1c(=O)c(-c2ccccc2)c(O)c2ccccc21	none
O=C(Nc1ccc2c(c1)C(=O)NC2=O)c1cccc(Cl)c1	none
CC(=O)c1ccc(N2CCN(C(=O)c3noc4c3CSc3ccccc3-4)CC2)cc1	CHX counter 16.8
Cc1ccc(S(=O)(=O)N2CCCCC2)cc1NC(=O)c1ccc2ccccc2n1	Shiga toxin inh 47, CHX counter 46
O=C(Nc1nccs1)c1cc2c(s1)CCCCC2	none (no result: Pf growth 48h)
O=C(NCC(c1ccco1)N1CCN(c2ccccc2F)CC1)C1CCCCC1 (centres undefined)	Pf growth 48h 11.7µM, HCV inh inconclusive (no result: Shiga toxin inh, CHX counter)
O=C1CNCc2[nH]c3ccccc3c2N1c1ccccc1	none (no result: Pf growth 96h)

From PubChem BioAssay
